Experimental data published in PubChem BioAssay (NCI).
Compounds without any hit were thinned out: in the full panel of roughly 79,000, 15% have a hit. Active and inactive are the calls of the source. Rule as the data show it: active = growth inhibition above about 70%; inactive = the rest.

Experiments:
[1] = NCI Yeast Anticancer Drug Screen. Data for the rad52 strain (AID 147);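 also: 0% = growth of vehicle-treated control cultures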; settings: S. cerevisiae rad52 mutant growth inhibition, active compounds read high
How it was run: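 Vehicle-treated cultures served as the reference for growth inhibition of compound-exposed yeast bearing a DNA repair mutation.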

[2] = NCI Yeast Anticancer Drug Screen. Data for the wt1 strain (AID 149);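 also: 0% = growth of vehicle-treated wt1 cultures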; settings: S. cerevisiae wt1 strain (SPY 50644) growth inhibition, active compounds read high
How it was run: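 Measured: growth of wt1 yeast under compound versus vehicle treatment, reported as inhibition.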

[3] = NCI Yeast Anticancer Drug Screen. Data for the rad50EPP+ strain (AID 151);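 also: 0% = growth of vehicle-treated control cultures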; settings: S. cerevisiae rad50 mutant strain, active compounds read high
How it was run: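 In this screen, rad50EPP+ yeast were exposed to compounds. Growth inhibition was scored against vehicle-treated controls.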

[4] = NCI Yeast Anticancer Drug Screen. Data for the mgt1 strain (AID 153); settings: S. cerevisiae mgt1 mutant growth inhibition, active compounds read high
How it was run: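 mgt1 strain exposed; growth vs vehicle control recorded as inhibition.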

[5] = NCI Yeast Anticancer Drug Screen. Data for the rad50 strain (AID 155);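 also: 0% = growth of vehicle-only cultures of the same strain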; settings: S. cerevisiae rad50 strain growth inhibition, active compounds read high
How it was run: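 Growth of the mutant yeast was measured after compound exposure and referenced to vehicle-treated cultures.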

[6] = NCI Yeast Anticancer Drug Screen. Data for the mec2-1 strain (AID 157); settings: S. cerevisiae mec2-1 strain, active compounds read high
How it was run: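 Vehicle-treated cultures served as reference for growth inhibition of compound-exposed mec2-1 yeast.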

[7] = NCI Yeast Anticancer Drug Screen. Data for the rad14 strain (AID 159);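 also: 0% = growth of vehicle-treated control cultures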; settings: S. cerevisiae rad14 strain growth inhibition, active compounds read high
How it was run: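 Here, inhibition of yeast growth was measured after compound exposure, using a strain with a genetic defect in DNA damage repair and vehicle-treated cultures as the reference.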

[8] = NCI Yeast Anticancer Drug Screen. Data for the sgs1 mgt1 strain (AID 161);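 also: 0% = growth of cultures given vehicle only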; settings: S. cerevisiae sgs1 mgt1 strain, active compounds read high
How it was run: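 Mutant yeast exposed to compound; growth scored against vehicle-only wells.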

[9] = NCI Yeast Anticancer Drug Screen. Data for the CLN2oe strain (AID 163);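 also: 0% = growth of vehicle-only control cultures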; settings: S. cerevisiae CLN2oe strain, active compounds read high
How it was run: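 Inhibition relative to vehicle-treated yeast is reported. Cells: strain with genetic alteration in cell-cycle control, grown with compound.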

[10] = NCI Yeast Anticancer Drug Screen. Data for the cln2 rad14 strain (AID 165);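 also: 0% = growth equal to vehicle treated cultures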; settings: S. cerevisiae cln2 rad14 strain, active compounds read high
How it was run: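 Each compound was tested on cln2 rad14 yeast. Inhibition of growth was calculated against vehicle-exposed controls.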

[11] = NCI Yeast Anticancer Drug Screen. Data for the bub3 strain (AID 167); settings: S. cerevisiae bub3 mutant strain, active compounds read high
How it was run: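 Whole-cell yeast assay. The mutant strain was incubated with compounds, and growth inhibition was determined by comparison with vehicle-treated cells.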

[12] = NCI Yeast Anticancer Drug Screen. Data for the wt2 strain (AID 169);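 also: 0% = growth of vehicle-treated yeast cultures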; settings: S. cerevisiae wt2 strain growth inhibition, active compounds read high
How it was run: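 Inhibition of yeast growth was determined after compound treatment, normalised to controls receiving only vehicle.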

[13] = NCI Yeast Anticancer Drug Screen. Data for the mlh1 strain (AID 171);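 also: 0% = growth of vehicle-treated control cultures of the same strain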; settings: S. cerevisiae mlh1 strain growth inhibition, active compounds read high
How it was run: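 Vehicle-normalised growth inhibition of a repair- or checkpoint-altered yeast strain following compound treatment.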

[14] = NCI Yeast Anticancer Drug Screen. Data for the sgs1 strain (AID 173);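 also: 0% = growth of vehicle-only control cultures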; settings: S. cerevisiae sgs1 mutant, active compounds read high
How it was run: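 Screen format: yeast with repair or checkpoint alterations, compound exposure, growth read relative to vehicle.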

[15] = NCI Yeast Anticancer Drug Screen. Data for the mlh1 rad18 strain (AID 175); settings: S. cerevisiae mlh1 rad18 strain growth inhibition, active compounds read high
How it was run: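 Vehicle-treated cultures served as the reference for growth inhibition in a yeast strain carrying DNA damage repair alterations exposed to each compound.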

[16] = NCI Yeast Anticancer Drug Screen. Data for the rad18 strain (AID 177); settings: S. cerevisiae rad18 mutant growth inhibition, active compounds read high
How it was run: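 Test articles were incubated with altered yeast defective in DNA damage repair. Results are given as inhibition of growth versus vehicle.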

[17] = at 5.0 µM (retest, dose inferred, filed as 0.5)
[18] = at 50.0 µM (retest, dose inferred, filed as 5.0)

Measured: growth inhibition

CC1SC2(C(=O)Nc3ccc(Cl)cc32)N(c2ccc(Cl)cc2)C1=O (stereo unspecified)
active: [1]; at 33.0 µM 98% | [1]; at 100.0 µM 89% | [4]; at 33.0 µM 98% | [4]; at 100.0 µM 95% | [5]; at 33.0 µM 96% | [5]; at 50.0 µM 99.6% | [5]; at 100.0 µM 96% | [6]; at 33.0 µM 99% | [6]; at 50.0 µM 99.8% | [6]; at 100.0 µM 98% | [7]; at 33.0 µM 99% | [7]; at 100.0 µM 99% | [8]; at 50.0 µM 99.8% | [9]; at 33.0 µM 99% | [9]; at 100.0 µM 81% | [10]; at 50.0 µM 99.5% | [11]; at 33.0 µM 95% | [11]; at 50.0 µM 99.5% | [11]; at 100.0 µM 97% | [12]; at 33.0 µM 98% | [12]; at 100.0 µM 98% | [13]; at 33.0 µM 97% | [13]; at 100.0 µM 93% | [14]; at 33.0 µM 98% | [14]; at 100.0 µM 94% | [15]; at 50.0 µM 99.5%
inactive: [1]; at 1.2 µM -2% | [1]; at 3.7 µM 0% | [1]; at 11.0 µM 17% | [2]; at 1.2 µM -3% | [2]; at 3.7 µM -4% | [2]; at 11.0 µM -3% | [2]; at 33.0 µM 68% | [2]; at 100.0 µM 61% | [3]; at 1.2 µM -2% | [3]; at 3.7 µM -3% | [3]; at 11.0 µM -1% | [3]; at 33.0 µM -2% | [3]; at 100.0 µM 1% | [4]; at 1.2 µM -5% | [4]; at 3.7 µM -4% | [4]; at 11.0 µM 3% | [5]; at 1.2 µM -14% | [5]; at 3.7 µM 0% | [5]; [17] 20% | [5]; at 11.0 µM 10% | [5]; [18] -1% | [6]; at 1.2 µM -3% | [6]; at 3.7 µM 3% | [6]; [17] 11% | [6]; at 11.0 µM 18% | [6]; [18] 5% | [7]; at 1.2 µM -3% | [7]; at 3.7 µM -2% | [7]; at 11.0 µM 10% | [8]; [17] 15% | [8]; [18] 4% | [9]; at 1.2 µM -7% | [9]; at 3.7 µM -7% | [9]; at 11.0 µM 12% | [10]; [17] -1% | [10]; [18] -11% | [11]; at 1.2 µM 3% | [11]; at 3.7 µM 12% | [11]; [17] 28% | [11]; at 11.0 µM 31% | [11]; [18] 9% | [12]; at 1.2 µM -4% | [12]; at 3.7 µM -5% | [12]; at 11.0 µM -3% | [13]; at 1.2 µM -1% | [13]; at 3.7 µM -1% | [13]; at 11.0 µM 12% | [14]; at 1.2 µM -2% | [14]; at 3.7 µM 0% | [14]; at 11.0 µM 12% | [15]; [17] 8% | [15]; [18] -4%

CC(C)OC(=O)Nc1ccc2nc(-c3cscn3)[nH]c2c1
active: [1]; at 100.0 µM 87% | [4]; at 100.0 µM 98% | [5]; at 100.0 µM 90% | [6]; at 100.0 µM 81% | [7]; at 100.0 µM 99% | [8]; at 50.0 µM 76% | [11]; [18] 81% | [11]; at 100.0 µM 97% | [12]; at 100.0 µM 97% | [13]; at 100.0 µM 96% | [14]; at 100.0 µM 97% | [15]; [18] 87% | [15]; at 50.0 µM 93.1% | [16]; at 100.0 µM 97%
inactive: [1]; at 1.2 µM -3% | [1]; at 3.7 µM -5% | [1]; at 11.0 µM -3% | [1]; at 33.0 µM 1% | [2]; at 1.2 µM -1% | [2]; at 3.7 µM 3% | [2]; at 11.0 µM -1% | [2]; at 33.0 µM -2% | [2]; at 100.0 µM 50% | [3]; at 1.2 µM 9% | [3]; at 3.7 µM 16% | [3]; at 11.0 µM 23% | [3]; at 33.0 µM 31% | [3]; at 100.0 µM 44% | [4]; at 1.2 µM -5% | [4]; at 3.7 µM -7% | [4]; at 11.0 µM -15% | [4]; at 33.0 µM 4% | [5]; at 1.2 µM -1% | [5]; at 3.7 µM -1% | [5]; [17] -4% | [5]; at 11.0 µM -3% | [5]; at 33.0 µM 10% | [5]; [18] 51% | [5]; at 50.0 µM 17.8% | [6]; at 1.2 µM 2% | [6]; at 3.7 µM 5% | [6]; [17] -4% | [6]; at 11.0 µM 8% | [6]; at 33.0 µM 16% | [6]; [18] 23% | [6]; at 50.0 µM -3.75% | [7]; at 1.2 µM -4% | [7]; at 3.7 µM -6% | [7]; at 11.0 µM -4% | [7]; at 33.0 µM 16% | [8]; [17] 1% | [8]; [18] 39% | [9]; at 1.2 µM -8% | [9]; at 3.7 µM -20% | [9]; at 11.0 µM -18% | [9]; at 33.0 µM -13% | [9]; at 100.0 µM 56% | [10]; [17] 8% | [10]; [18] 19% | [10]; at 50.0 µM 12.8% | [11]; at 1.2 µM -3% | [11]; at 3.7 µM -2% | [11]; [17] -1% | [11]; at 11.0 µM 4% | [11]; at 33.0 µM 25% | [11]; at 50.0 µM 7.85% | [12]; at 1.2 µM -1% | [12]; at 3.7 µM -2% | [12]; at 11.0 µM -4% | [12]; at 33.0 µM 2% | [13]; at 1.2 µM 1% | [13]; at 3.7 µM 1% | [13]; at 11.0 µM 3% | [13]; at 33.0 µM 16% | [14]; at 1.2 µM 2% | [14]; at 3.7 µM 3% | [14]; at 11.0 µM 8% | [14]; at 33.0 µM 18% | [15]; [17] 11% | [16]; at 1.2 µM -2% | [16]; at 3.7 µM -4% | [16]; at 11.0 µM -3% | [16]; at 33.0 µM 4%
